Results published in PubChem BioAssay AID1903 (Southern Research Specialized Biocontainment Screening …, 2009).
The whole screen tested about 310,000 compounds, of which about 1,200 (0.39%) were called active. No rule for the calls is given here. A selection follows. Entries with a potency or affinity are not part of this list.

Each compound was assayed against Large T antigen (Simian virus 40) (UniProt P03070) (assay: TAg ATPase/helicase activity blockers – biochemical (AID 1903)). Settings: SV40 large T antigen ATPase/helicase inhibition assay; at 20 µM; stronger effect = higher value.
Large T antigen (Simian virus 40), sequence (P03070 whole entry, looked up): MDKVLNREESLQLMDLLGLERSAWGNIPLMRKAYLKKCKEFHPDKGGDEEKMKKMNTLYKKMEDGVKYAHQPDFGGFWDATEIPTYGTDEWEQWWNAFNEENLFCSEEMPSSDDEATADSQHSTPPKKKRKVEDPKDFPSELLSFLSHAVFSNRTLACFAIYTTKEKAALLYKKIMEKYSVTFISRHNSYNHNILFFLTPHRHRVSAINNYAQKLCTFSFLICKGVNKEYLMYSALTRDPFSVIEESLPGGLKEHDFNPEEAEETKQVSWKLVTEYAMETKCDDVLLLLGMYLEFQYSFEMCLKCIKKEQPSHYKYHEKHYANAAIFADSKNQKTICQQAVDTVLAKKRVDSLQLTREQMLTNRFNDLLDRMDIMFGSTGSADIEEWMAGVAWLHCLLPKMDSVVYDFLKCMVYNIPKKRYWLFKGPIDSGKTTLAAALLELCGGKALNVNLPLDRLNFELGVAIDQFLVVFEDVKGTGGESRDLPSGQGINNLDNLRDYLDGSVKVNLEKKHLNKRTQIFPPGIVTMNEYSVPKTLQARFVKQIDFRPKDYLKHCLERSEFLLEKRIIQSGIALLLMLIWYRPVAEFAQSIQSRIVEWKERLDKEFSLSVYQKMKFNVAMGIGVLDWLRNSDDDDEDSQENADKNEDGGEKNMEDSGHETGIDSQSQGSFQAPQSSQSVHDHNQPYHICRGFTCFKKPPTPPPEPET

inhibition, inactive:
Cc1ccc(C)c(OC(=O)c2cccnc2Cl)c1C 25.3%, CCOCCn1c(SCc2ccccc2)nc2c1c(=O)[nH]c(=O)n2C 16.9%, CCOC(=O)C1C(c2ccccc2)C(C(=O)OCC)S(=O)(=O)C(CCN(CC)CC)S1(=O)=O (stereo unspecified) 4.87%, COC(=O)Cc1nnc(SCC(=O)Nc2ccccc2)c2ccccc12 11.3%, COc1ccc(NC(=O)Cn2c3ccccc3c3nc4n(c(=O)c32)CCS4)cc1OC 10.1%, O=C(c1nnsc1S(=O)(=O)c1ccc(Cl)cc1)N1CCOCC1 4.81%, O=C(c1cc(-c2ccc(Cl)cc2)on1)N1CCOCC1 7.19%, O=C(Nc1ccccc1)Nc1snnc1C(=O)Nc1cccc(O)c1 10.9%, Cc1nnsc1C(=O)Nc1ccc(Cl)cc1 3.36%, Clc1cccc(NCc2nnc(SCc3ccc(Cl)cc3Cl)o2)c1 0.46%, COc1ccc(/C=N/NC(=O)c2ccccc2OC)cc1COc1ccccc1[N+](=O)[O-] 1.66%, CCOC(=O)c1nc(-c2ccccc2)sc1C(C)=O 13.2%, Cc1ccc(C)c(NC(=O)CN(C)C(=O)c2cc3ccccc3o2)c1 13.7%, O=[N+]([O-])c1ccc(N2CCCCC2)cn1 4.49%, O=[N+]([O-])c1cc(S(=O)(=O)Nc2ccccc2)ccc1N1CCN(c2ccc(O)cc2)CC1 17.3%, O=[N+]([O-])c1ccc(N2CCOCC2)cn1 20.2%, CN1CCN(c2ccc(S(=O)(=O)N3CCCCC3)cc2[N+](=O)[O-])CC1 23.6%, COc1ccc(N2CCN(c3ccc(C(N)=O)cc3[N+](=O)[O-])CC2)cc1 20.4%, CC(=O)c1ccc(N2CCN(c3ccc(C(N)=O)cc3[N+](=O)[O-])CC2)cc1 12.7%, CSc1ncccc1C(=O)Nc1nc(C(C)(C)C)cs1 8.58%, COc1ccc(C(CC(=O)NCc2ccccc2)C(C)C)cc1 (stereo unspecified) 6.33%, Cc1c(NC(=O)C(C)OC(=O)COc2ccccc2)c(=O)n(-c2ccccc2)n1C (stereo unspecified) 10.4%, CCCCN(CCCC)CCNC(=O)Cc1nc2c(c(=O)[nH]c(=O)n2C)n1C 3.54%, CC(NC(=O)Nc1ccc(F)cc1F)c1ccc2c(c1)OCO2 (stereo unspecified) 16.7%, CCCn1c(SCC(=O)NCc2ccc(C)cc2)n[nH]c1=O 7.77%, COc1ccc(NC(=O)CN(C)C(=O)c2cccc(S(=O)(=O)N3CCN(Cc4ccccc4)CC3)c2)cc1 8.39%, COCCn1c(SCC(=O)N2CC(C)OC(C)C2)nc2c([nH]c3ccccc32)c1=O (stereo unspecified) -1.92%, O=C(CCc1ccc(O)c(O)c1)N/N=C/c1ccc2c(c1)OCO2 32.3%, CN1CCN(CCC(=O)N/N=C/c2cc3c(cc2[N+](=O)[O-])OCO3)CC1 4.45%, COc1ccc(OC)c(/C=N/NC(=O)CCc2c(C)n[nH]c2C)c1 5.18%, COc1ccc(OC)c(/C=N/NC(=O)C(=O)N/N=C/c2cc(OC)ccc2OC)c1 -5.1%, CCN(CC)S(=O)(=O)c1cccc(NC(=O)COC(=O)CCc2nc3ccccc3s2)c1 11.8%, Cc1snc(S(=O)(=O)/C(C#N)=N/Nc2ccc(C(F)(F)F)cc2)c1C#N 6.46%, Cc1ccc(C)c(C(=O)CSc2nnc(C)s2)c1 -0.65%, CC1CCCCN1C(=O)CSc1nc(N)nc(N)n1 (stereo unspecified) 3.86%, COc1ccc(NC(=O)c2ccccc2NC(=O)COc2ccccc2)cc1 12.1%, COC(=O)c1ccc(OC)c(NS(=O)(=O)c2ccc(-n3cnnn3)cc2)c1 2.42%, Cn1nc(-c2ccccc2)nc1-c1ccccc1 11.2%, O=c1nc(-c2ccccc2)n(-c2ccccc2)[nH]1 -3.35%, COc1cc(C(=O)NCC(=O)N/N=C/c2ccccn2)cc(OC)c1OC 10.4%, CCc1c(C(=O)NNC(=S)Nc2ccc(S(=O)(=O)Nc3ncccn3)cc2)csc1C 15.1%, Cc1n[nH]c(C)c1S(=O)(=O)N1CCC(C(=O)Nc2cccc(F)c2)CC1 4.04%, O=C(NCCc1ccccc1)C1CCN(S(=O)(=O)N2CCCC2)CC1 7.04%, CCC(=O)Nc1ccc(NC(=O)c2ccco2)cc1 2.13%, COc1ccccc1NC(=O)c1ccc(NC(=O)c2ccco2)cc1 9.63%, O=C(Nc1ccc(F)cc1)c1ccccc1F 12.9%, COc1cccc(OC)c1C(=O)Nc1ccc(NC(=O)c2ccco2)cc1 2.08%, Cc1ccc(NC(=O)CCNC(=O)c2ccco2)cc1 1%, CCN(CC)S(=O)(=O)c1ccc(NC(=O)CCNC(=O)c2ccco2)cc1 7.03%, O=C(Nc1ccc(NC(=O)c2ccco2)cc1)c1ccco1 3.69%, CC(=O)Nc1ccc(NC(=O)c2ccccc2F)cc1 2.47%, Cc1cccc(C)c1OCC(=O)NNC(=O)c1ccoc1C 2.67%, CN(C)CCCN(C(=O)c1ccc2ccccc2c1)c1nc2cc3c(cc2s1)OCO3 3.84%, CCOC(=O)n1c(=O)n(C)c2ccc(Br)cc21 4.58%, C(=C\c1ccccc1)/C=N/Nc1nncc(-c2ccccc2)n1 8.88%, Cc1ccc(CN2CCN(C3CCC3)CC2CCO)cc1 (stereo unspecified) 9.81%, COc1cc([C@H]2Oc3cc([C@H]4Oc5cc(O)cc(O)c5C(=O)[C@@H]4O)ccc3O[C@@H]2CO)ccc1O 22.1%, COc1cc(C2Oc3cc(C4Oc5cc(O)cc(O)c5C(=O)C4O)ccc3OC2CO)ccc1O (stereo unspecified) 22.1%, CCc1nnc(SCc2ccc(C(=O)OC)o2)n1N 15%, CN1/C(=C/C=N/NC(=O)c2ccc([N+](=O)[O-])cc2)C(C)(C)c2ccccc21 4.27%, CN1/C(=C\C=N\NC(=O)c2cccnc2)C(C)(C)c2ccccc21 33.6%
